# Screens deposited in PubChem by The Scripps Research Institute Molecular Screening Center.
# FBW7 activator: human FBW7 E3 ligase activation, primary screen | normalized activity (activation), % at 26.1 µM | Q969H0 | hit rate 0.13% among 650,000 | AID 1259310 | AlphaScreen FBW7–phospho-cyclin E peptide binding, activator screen; in the data active = normalized activity above about 1.9%;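 also: purified mutant Fbw7 with reduced substrate affinity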
# Target sequence (Q969H0 whole entry, looked up): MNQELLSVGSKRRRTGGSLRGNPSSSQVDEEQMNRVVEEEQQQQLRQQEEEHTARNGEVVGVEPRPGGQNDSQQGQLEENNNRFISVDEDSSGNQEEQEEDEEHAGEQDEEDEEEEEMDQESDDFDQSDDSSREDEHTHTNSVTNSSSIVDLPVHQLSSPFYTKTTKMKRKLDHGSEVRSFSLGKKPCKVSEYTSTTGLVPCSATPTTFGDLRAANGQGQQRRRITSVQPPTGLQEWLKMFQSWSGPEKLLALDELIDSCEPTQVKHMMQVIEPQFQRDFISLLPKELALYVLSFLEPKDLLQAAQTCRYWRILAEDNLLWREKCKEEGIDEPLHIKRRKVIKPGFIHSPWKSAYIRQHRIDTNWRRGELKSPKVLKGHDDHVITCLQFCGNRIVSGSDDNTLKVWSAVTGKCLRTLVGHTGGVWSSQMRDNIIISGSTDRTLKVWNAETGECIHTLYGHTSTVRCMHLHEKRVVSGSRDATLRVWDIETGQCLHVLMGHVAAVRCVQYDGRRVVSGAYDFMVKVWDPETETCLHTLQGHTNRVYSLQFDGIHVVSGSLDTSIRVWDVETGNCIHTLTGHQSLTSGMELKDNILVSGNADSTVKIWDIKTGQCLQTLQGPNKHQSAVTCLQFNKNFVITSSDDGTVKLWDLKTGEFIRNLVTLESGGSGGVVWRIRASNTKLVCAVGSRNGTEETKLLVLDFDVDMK
# TEAD-YAP inh: TEAD-YAP interaction inhibition; HEK-TIYL cells, TEAD-Gal4/YAP UAS-luciferase luminescence; inhibition, % at 9.12 µM; hit rate 1.4% among 640,000; in the data active = inhibition above about 32%;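 also: 0% = median of test compound wells and 100% = reference inhibitor wells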
# MITF primary: inhibitors of human MITF; O75030; AlphaScreen MITF homodimerization, bead proximity signal; inhibition, % at 2.6 µM; hit rate 0.91% among 650,000; in the data active = inhibition above about 50%;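 also: 0% = vehicle wells with protein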
# GPR151 activ: activators of human GPR151. AID 1508602. activation, % at 11.2 µM. Q8TDV0. hit rate 1% among 650,000. PathHunter beta-arrestin GPR151 cells, luminescence; in the data active = activation above about 4.9%;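 also: 0% = median of compound wells and 100% = cells with positive control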
# MITF confirm: confirmation of human MITF inhibitors; shares compounds with MITF primary; AlphaScreen MITF homodimerization, biotin/His-MITF beads; inhibition, % at 2.6 µM; hit rate 16% among 4,700; AID 1259372;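 active = inhibition above a cutoff derived from the DMSO control wells, cut at about 28% in these data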;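 also: 0% = MITF dimer wells with DMSO only; inhibitors lower the bead chemiluminescence by keeping MITF from dimerizing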
# AS interf DR: optically interferes with AlphaScreen signal in dose response | shares compounds with MITF primary | AlphaScreen optical interference counterscreen, cell-free | IC50, µM | hit rate 6% among 480; call rule not given here
# AS interf ctr: AlphaScreen optical interference, counter-screen. LysRS AlphaScreen counterscreen, signal interference, triplicate. shares compounds with MITF primary. inhibition, % at 2.6 µM. AID 1259376. hit rate 7.6% among 4,700;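 active = inhibition above a cutoff derived from the DMSO control wells, cut at about 30% in these data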
# * hit, by the source's call; · = no result given. Compounds with a hit are over-represented: about 3.5% of the library has one in this group of screens.
SMILES,FBW7 activator,TEAD-YAP inh,MITF primary,GPR151 activ,MITF confirm,AS interf ctr,others
COc1ccc(/C=N/NC(=O)c2ccc(=O)n(C)c2)cc1,0.0,-2.1,-5.6,-0.6,·,·,
Cc1ccc(C2=NS(=O)(=O)N(C)C(C(=O)N(C)C3CCCCC3)=C2)cc1,-0.2,-0.1,5.9,-2.0,·,·,
CCOC(=O)C1CCN(C(=O)c2ccc(N3CC4CC(C3)c3cccc(=O)n3C4)c(NC(=O)c3ccc(C(C)(C)C)cc3)c2)CC1 (stereo not given),0.0,2.9,67.2*,-2.6,8.0,18.7,
COC(=O)c1ccccc1NC(=O)/C(C#N)=C/c1cc(Cl)c(OC)c(OC)c1,0.1,6.6,53.3*,0.8,2.8,3.9,
Cc1cccn2cc(CN3CCCc4ccccc43)nc12,-0.1,4.6,55.3*,1.9,7.5,18.3,
CN(Cc1ccco1)S(=O)(=O)c1ccc2[nH]cc(C(=O)O)c(=O)c2c1,-0.1,-0.5,54.2*,0.8,29.7*,4.8,AS interf DR=>6.48
O=[N+]([O-])c1ccccc1OCCCCN1CCCC1,0.1,-0.5,12.8,0.1,·,·,
N#CC(C#N)=Cc1cccn1-c1ccc(C(=O)O)cc1,-0.4,-2.7,63.3*,0.0,61.1*,4.3,AS interf DR=>6.48
COc1cc(CN2CCN(C(=O)c3cc(OC)c(OC)c(OC)c3)CC2)cc(OC)c1,0.4,4.5,55.2*,-1.1,3.7,11.7,
Cc1ccc(NC(=O)CN2CCC(C(N)=O)CC2)c(Cl)c1,-0.1,-4.8,-0.8,-0.4,·,·,
CC(=O)Nc1sc2c(c1C(N)=O)CCN(C(C)=O)C2,0.2,3.5,14.9,0.8,·,·,
Cc1ccc2occ(CN3CCc4c(nc(N5CCC(C)CC5)[nH]c4=O)C3)c(=O)c2c1,0.1,-2.3,-3.6,-1.3,·,·,
O=C(c1ccccc1F)N1CCN(Cc2ccc3c(c2)OCO3)CC1,0.1,15.3,51.3*,-1.1,-1.2,-5.2,
CCC(=O)N[C@@H]1c2ccccc2C2(CCN(Cc3nc(-c4ccccc4)no3)CC2)[C@H]1OC,-0.2,7.5,3.4,-0.6,·,·,
Cc1cccnc1Nc1nc(-c2cccs2)cs1,-0.3,-63.5,-5.9,-1.5,·,·,
CN(CCc1ccccn1)C(=O)c1cccc(F)c1,-0.1,-1.7,105.1*,3.9,6.7,9.0,
CC1=NN(c2ccc(C(=O)O)c(N)c2)C(=O)C1,-0.9,-8.6,68.2*,2.3,54.3*,18.0,AS interf DR=>6.48
COc1cccc(N2CCN(S(=O)(=O)c3ccc4c(c3)C(C)(C)C(=O)N4C)CC2)c1,0.7,6.3,13.2,-1.2,·,·,
O=C(N/N=C/c1ccccc1O)c1cccc(Br)c1,0.0,-13.0,9.2,-0.3,·,·,
Cc1cc2ncn(S(=O)(=O)c3ccc(Cl)c(Cl)c3)c2cc1C,0.1,3.6,10.1,-0.8,·,·,
CN(C)[C@@H]1C(=O)C(C(=O)NCN2CCCC2)=C(O)[C@@]2(O)C(=O)C3=C(O)c4c(O)cccc4[C@@](C)(O)C3CC12 (stereo not given in full),-0.2,-3.0,72.0*,1.2,77.7*,8.1,AS interf DR=>6.48
CCNc1nc(NCCOc2ccccc2)c2ncn(C3CCCCC3)c2n1,-0.2,-13.8,54.2*,3.3,2.7,7.1,
CCS(=O)(=O)N1CCN(Cc2cccc(OC)c2)CC1,-0.1,13.5,56.5*,-0.9,9.6,17.5,
COc1ccc(/C=N/Nc2ncnc(N)c2[N+](=O)[O-])cc1OC,-0.1,-22.1,26.0,-1.0,·,·,
O=S(=O)(Nc1ccc2cn[nH]c2c1)c1ccc2ccccc2c1,0.1,3.5,0.7,1.4,·,·,
SMILES,FBW7 activator,TEAD-YAP inh,MITF primary,GPR151 activ,MITF confirm,AS interf ctr,others
COc1cccc(-c2cnn3c(N4CCOCC4)ccnc23)c1,0.3,2.5,-3.6,-4.0,·,·,
O=C(OC1CCOC1=O)c1ccc(S(=O)(=O)NCc2ccco2)cc1 (stereo not given),0.1,5.7,53.4*,0.8,52.4*,-8.3,AS interf DR=>7.1
COc1cccc(CN2CCN(S(=O)(=O)c3ccccc3[N+](=O)[O-])CC2)c1OC,-0.4,-18.3,53.4*,1.1,23.4,21.2,
O=C(CC(NCc1ccccn1)C(=O)O)Nc1cccc([N+](=O)[O-])c1 (stereo not given),-0.3,-2.7,42.9,-1.1,·,·,
CCN1CCN(C(c2ccc(C)cc2)c2nnnn2C(C)(C)CC)CC1 (stereo not given),0.3,-2.9,52.0*,-0.3,6.8,21.1,
N#Cc1cc2c([nH]c1=O)CCC/C2=N\Nc1ccccc1,0.0,2.7,12.7,-1.0,·,·,
OCCCNc1ncnc2sc(-c3ccccc3)cc12,0.1,-0.5,-0.6,1.4,·,·,
CN1CCN(CC(O)Cn2cc(C=O)c3ccccc32)CC1 (stereo not given),-0.1,-15.1,65.8*,2.2,-0.1,-4.9,
CC(=O)NC(c1ccc(Cl)cc1Cl)c1cc(Cl)c2cccnc2c1O (stereo not given),-0.3,19.6,4.4,0.1,·,·,
